# According to PubChem BioAssay AID1159580 (chemical genetic matrix, 2015):
# Several values for one entry are separate records, joined by “and”; a condition that tells them apart may be missing. Equal entries are not always repeated. About 2,000 (36%) of roughly 5,500 compounds were called active. Another 18% or so got no clear call; they are omitted. The list shows a part of the results. A number with no mark means an inactive call. Cut-off read from the data, not from the text of the source: active = normalized growth mostly below about 0.91 (no sharp cut-off); inconclusive = no clear call, values can overlap the other calls; inactive = mostly above about 0.92.
# Assay: chemical genetic growth profiling, strain panel (AID 1159580);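 note: tested at 20 µM; growth read once vehicle control cultures reached saturation at 30 °C; 1 = growth at the plate median or of vehicle wells; lower values mean less growth of the strain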
# Conditions: growth OD
smiles,measurement,setting,value
O=C1OC(=O)C2C3CCC(O3)C12 (stereo not given),normalized growth,"S. cerevisiae deletion strains, locus YKL009W, strain mrt4, active compounds read low",0.895
same,normalized growth,"S. cerevisiae deletion strains, locus YKL068W, active compounds read low",1
same,normalized growth,"S. cerevisiae deletion strains, locus YKL085W, strain MDH1 (second series), active compounds read low",1.01
same,normalized growth,"S. cerevisiae deletion strains, locus YKL085W, strain MDH1, active compounds read low",1.01
same,normalized growth,"S. cerevisiae deletion strains, locus YKL160W, strain elf1, active compounds read low",1.04
same,normalized growth,"S. cerevisiae deletion strains, locus YKL190W, strain CNB1, active compounds read low",0.991
same,normalized growth,"S. cerevisiae deletion strains, locus YKR001C, strain vps1, active compounds read low",0.95
same,normalized growth,"S. cerevisiae deletion strains, locus YKR026C, strain gcn3, active compounds read low",1
same,normalized growth,"S. cerevisiae deletion strains, locus YKR091W, strain srl3, active compounds read low",1.01
same,normalized growth,"S. cerevisiae deletion strains, locus YLL001W, strain dnm1, active compounds read low",0.995
same,normalized growth,"S. cerevisiae deletion strains, locus YLL026W, active compounds read low",1
same,normalized growth,"S. cerevisiae deletion strains, locus YLL041C, strain sdh2, active compounds read low",1.02
same,normalized growth,"S. cerevisiae deletion strains, locus YLR027C, strain aat2, active compounds read low",0.994
same,normalized growth,"S. cerevisiae deletion strains, locus YLR039C, strain RIC1, active compounds read low",1.06
same,normalized growth,"S. cerevisiae deletion strains, locus YLR058C, strain SHM2, active compounds read low",1.01
same,normalized growth,"S. cerevisiae deletion strains, locus YLR102C, strain apc9, active compounds read low",0.972
same,normalized growth,"S. cerevisiae deletion strains, locus YLR113W, strain HOG1, active compounds read low",0.843 (active)
same,normalized growth,"S. cerevisiae deletion strains, locus YLR221C, strain rsa3, active compounds read low",0.983
same,normalized growth,"S. cerevisiae deletion strains, locus YLR258W, strain gsy2, active compounds read low",1.02
same,normalized growth,"S. cerevisiae deletion strains, locus YLR262C, strain YPT6 (second series), active compounds read low",1.06
same,normalized growth,"S. cerevisiae deletion strains, locus YLR262C, strain YPT6, active compounds read low",1.06
same,normalized growth,"S. cerevisiae deletion strains, locus YLR268W, strain sec22, active compounds read low",0.979
same,normalized growth,"S. cerevisiae deletion strains, locus YLR320W, strain mms22, active compounds read low",1
same,normalized growth,"S. cerevisiae deletion strains, locus YLR330W, strain CHS5, active compounds read low",1
same,normalized growth,"S. cerevisiae deletion strains, locus YLR342W, strain FKS1 (second series), active compounds read low",1.02
same,normalized growth,"S. cerevisiae deletion strains, locus YLR342W, strain FKS1, active compounds read low",1.03
same,normalized growth,"S. cerevisiae deletion strains, locus YLR357W, strain rsc2, active compounds read low",1.01
same,normalized growth,"S. cerevisiae deletion strains, locus YLR370C, strain arc18, active compounds read low",0.999
same,normalized growth,"S. cerevisiae deletion strains, locus YLR371W, strain rom2, active compounds read low",0.959
same,normalized growth,"S. cerevisiae deletion strains, locus YLR384C, strain iki3, active compounds read low",1.01
same,normalized growth,"S. cerevisiae deletion strains, locus YLR418C, strain cdc73, active compounds read low",0.928
same,normalized growth,"S. cerevisiae deletion strains, locus YML016C, strain PPZ1, active compounds read low",1.01
same,normalized growth,"S. cerevisiae deletion strains, locus YML032C, strain rad52, active compounds read low",0.968
same,normalized growth,"S. cerevisiae deletion strains, locus YML120C, strain ndi1, active compounds read low",0.998
same,normalized growth,"S. cerevisiae deletion strains, locus YML124C, strain tub3, active compounds read low",0.986
same,normalized growth,"S. cerevisiae deletion strains, locus YMR058W, strain fet3, active compounds read low",1
same,normalized growth,"S. cerevisiae deletion strains, locus YMR078C, strain ctf18, active compounds read low",0.963
same,normalized growth,"S. cerevisiae deletion strains, locus YMR125W, strain sto1, active compounds read low",1.01
same,normalized growth,"S. cerevisiae deletion strains, locus YMR129W, active compounds read low",1
same,normalized growth,"S. cerevisiae deletion strains, locus YMR205C, strain PFK2, active compounds read low",1.03
same,normalized growth,"S. cerevisiae deletion strains, locus YMR223W, strain ubp8, active compounds read low",0.989
same,normalized growth,"S. cerevisiae deletion strains, locus YMR231W, strain pep5, active compounds read low",0.988
same,normalized growth,"S. cerevisiae deletion strains, locus YMR263W, strain SAP30, active compounds read low",1.03
same,normalized growth,"S. cerevisiae deletion strains, locus YMR307W, strain GAS1, active compounds read low",1.02
same,normalized growth,"S. cerevisiae deletion strains, locus YNL067W, strain RPL9B, active compounds read low",1.01
same,normalized growth,"S. cerevisiae deletion strains, locus YNL071W, strain lat1, active compounds read low",1
same,normalized growth,"S. cerevisiae deletion strains, locus YNL128W, strain TEP1, active compounds read low",1.01
same,normalized growth,"S. cerevisiae deletion strains, locus YNL153C, strain GIM3, active compounds read low",1.01
same,normalized growth,"S. cerevisiae deletion strains, locus YNL175C, strain NOP13, active compounds read low",1.02
same,normalized growth,"S. cerevisiae deletion strains, locus YNL183C, strain NPR1, active compounds read low",0.887
same,normalized growth,"S. cerevisiae deletion strains, locus YNL197C, strain WHI3, active compounds read low",1.01
same,normalized growth,"S. cerevisiae deletion strains, locus YNL209W, strain ssb2, active compounds read low",0.994
same,normalized growth,"S. cerevisiae deletion strains, locus YNL224C, strain SQS1, active compounds read low",1.01
same,normalized growth,"S. cerevisiae deletion strains, locus YNL233W, strain BNI4, active compounds read low",1.02
same,normalized growth,"S. cerevisiae deletion strains, locus YNL248C, strain rpa49, active compounds read low",1.05
same,normalized growth,"S. cerevisiae deletion strains, locus YNL250W, strain rad50, active compounds read low",0.93
same,normalized growth,"S. cerevisiae deletion strains, locus YNL271C, strain bni1, active compounds read low",0.967
same,normalized growth,"S. cerevisiae deletion strains, locus YNL298W, strain CLA4, active compounds read low",0.901 (active)
same,normalized growth,"S. cerevisiae deletion strains, locus YNL307C, strain MCK1, active compounds read low",0.977
same,normalized growth,"S. cerevisiae deletion strains, locus YNL322C, strain KRE1 (second series), active compounds read low",1.01
same,normalized growth,"S. cerevisiae deletion strains, locus YNL322C, strain KRE1, active compounds read low",1.02
same,normalized growth,"S. cerevisiae deletion strains, locus YNR049C, strain mso1, active compounds read low",1.01
same,normalized growth,"S. cerevisiae deletion strains, locus YNR052C, strain pop2, active compounds read low",0.983
same,normalized growth,"S. cerevisiae deletion strains, locus YOL006C, strain TOP1, active compounds read low",1.03
same,normalized growth,"S. cerevisiae deletion strains, locus YOL012C, strain htz1",0.735
same,normalized growth,"S. cerevisiae deletion strains, locus YOL147C, strain pex11, active compounds read low",0.973
same,normalized growth,"S. cerevisiae deletion strains, locus YOR001W, strain rrp6, active compounds read low",0.964
same,normalized growth,"S. cerevisiae deletion strains, locus YOR061W, strain CKA2, active compounds read low",1.01
same,normalized growth,"S. cerevisiae deletion strains, locus YOR069W, strain VPS5, active compounds read low",1.02
same,normalized growth,"S. cerevisiae deletion strains, locus YOR070C, strain gyp1, active compounds read low",1.02
same,normalized growth,"S. cerevisiae deletion strains, locus YOR080W, strain dia2, active compounds read low",1.01
same,normalized growth,"S. cerevisiae deletion strains, locus YOR083W, strain WHI5 (second series), active compounds read low",1.01
same,normalized growth,"S. cerevisiae deletion strains, locus YOR083W, strain WHI5, active compounds read low",1.04
same,normalized growth,"S. cerevisiae deletion strains, locus YOR106W, strain vam3, active compounds read low",1.05
same,normalized growth,"S. cerevisiae deletion strains, locus YOR136W, strain idh2, active compounds read low",0.964
same,normalized growth,"S. cerevisiae deletion strains, locus YOR144C, strain elg1, active compounds read low",0.982
same,normalized growth,"S. cerevisiae deletion strains, locus YOR184W, strain ser1, active compounds read low",0.979
same,normalized growth,"S. cerevisiae deletion strains, locus YOR231W, strain MKK1, active compounds read low",0.89
same,normalized growth,"S. cerevisiae deletion strains, locus YOR265W, strain rbl2, active compounds read low",1.01
same,normalized growth,"S. cerevisiae deletion strains, locus YOR270C, strain vph1, active compounds read low",1.03
same,normalized growth,"S. cerevisiae deletion strains, locus YOR290C, strain snf2, active compounds read low",1.05
same,normalized growth,"S. cerevisiae deletion strains, locus YOR316C, strain cot1, active compounds read low",0.979
same,normalized growth,"S. cerevisiae deletion strains, locus YPL051W, strain arl3, active compounds read low",1.03
same,normalized growth,"S. cerevisiae deletion strains, locus YPL055C, strain LGE1, active compounds read low",0.959 and 1.03
same,normalized growth,"S. cerevisiae deletion strains, locus YPL078C, strain atp4, active compounds read low",1.06
same,normalized growth,"S. cerevisiae deletion strains, locus YPL106C, strain sse1, active compounds read low",1.04
same,normalized growth,"S. cerevisiae deletion strains, locus YPL240C, strain hsp82, active compounds read low",1
same,normalized growth,"S. cerevisiae deletion strains, locus YPL241C, strain CIN2, active compounds read low",1.01
same,normalized growth,"S. cerevisiae deletion strains, locus YPL256C, strain CLN2, active compounds read low",0.926
same,normalized growth,"S. cerevisiae deletion strains, locus YPR119W, strain clb2, active compounds read low",0.968
same,normalized growth,"S. cerevisiae deletion strains, locus YPR141C, strain kar3, active compounds read low",0.957
same,normalized growth,"S. cerevisiae deletion strains, locus YPR163C, strain tif3, active compounds read low",0.96
same,normalized growth,"S. cerevisiae deletion strains, locus YPR167C, strain met16, active compounds read low",0.977
same,normalized growth,"S. cerevisiae deletion strains, strain wtn01, active compounds read low",0.983
same,normalized growth,"S. cerevisiae strains, strain wild type, active compounds read low",1.01
